Assay results as given in PubChem BioAssay (NCATS).
Several values for one entry are separate records, joined by “and”; a condition that tells them apart may be missing. Equal entries are not always repeated. A number with no mark means an inactive call. Results filed as inconclusive are left out. Entries that show only a call come without a potency. Activity calls are given as the source filed them. Unless noted, the call rests on the fitted dose curve; in most records, active means well fitted curve in the direction sought with a large enough effect; inconclusive means small, poorly fitted or top-dose-only effect, or another doubt; inactive means no such curve, though single readings can be large; an effect the other way counts as inactive or inconclusive.

Experiments:
[1] = Cell Viability - MRC5 (AID 434; calls by dose curve;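 further: potency means the concentration at half of the fitted maximal effect; cells exposed to compound for 40 hours at 37 °C; potency reflects cytotoxicity seen as loss of intracellular ATP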); settings: MRC5 lung fibroblast viability, qHTS
How it was run: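 AC50 values come from Hill-equation fits of intracellular ATP loss, measured by CellTiter-Glo luminescence. Normal lung fibroblasts (MRC5) had 40 hr compound treatment at 37 C, normalized between DMSO and 100 uM tamoxifen.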

[2] = Cellular Toxicity (caspase-3) HepG2 (AID 654); settings: HepG2 caspase-3 activation, luminescence; series mostly up to 92.2 µM;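 further: cells exposed to compound for 16 hours before reading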
How it was run: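 Luminescent Caspase-Glo 3/7 readout after 16 hr compound exposure of human hepatocellular carcinoma HepG2 cells at 37 °C; qHTS concentration-response, normalized DMSO = 0%, 100 uM tamoxifen = 100%; AC50 by standard Hill equation.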

[3] = Cellular Toxicity (caspase-3) HUV-EC-C (AID 656); settings: HUV-EC-C cells, caspase-3 activation (apoptosis); series mostly up to 92.2 µM
How it was run: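 HUV-EC-C endothelial cells, 1000/well, were pre-incubated 5 hr at 37°C, then exposed to compounds for 16 hr at 37°C. Caspase-Glo 3/7 luminescence was read after 20 min at room temperature. AC50 came from Hill fits, normalized to DMSO and 100 uM tamoxifen.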

[4] = Cellular Toxicity (caspase-3) SHSY5Y (AID 657); settings: SH-SY5Y caspase-3 activation; series mostly up to 91.7 µM; further: potency means the concentration at half of the fitted maximal effect
How it was run: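 SH-SY5Y human neuroblastoma cells (1500/well) were treated with compounds for 16 h at 37 °C, then Caspase-Glo 3/7 luminescence was read after 1 h at room temperature. Data normalized to DMSO and 10 uM staurosporine; AC50 from Hill fits.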

[5] = Cellular Toxicity (caspase-3) BJ (AID 658); settings: BJ fibroblasts, luminescence; Potency: caspase-3 activation; series mostly up to 91.7 µM
How it was run: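 Caspase-Glo 3/7 luminescence, read 1 hr after reagent at room temperature, in normal BJ fibroblasts exposed 16 hours at 37 °C. AC50 values from Hill-equation concentration-response, scaled between DMSO basal and 10 uM staurosporine as 100%.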

[6] = Cellular Toxicity (caspase-3) MRC-5 (AID 659); settings: MRC-5 cells, luminescence, normalized: DMSO 0%, 10 µM staurosporine 100%; series mostly up to 91.7 µM
How it was run: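 Luminescent Caspase-Glo 3/7 read-out (1 h, room temperature) after a 16 h, 37 °C compound exposure of MRC-5 lung fibroblasts at 1500 cells/well. Concentration-response AC50 from Hill equation; 0% DMSO, 100% 10 uM staurosporine.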

[7] = Cellular Toxicity (caspase-3) Mesangial (AID 660); settings: mesangial cells, normalized: DMSO 0%, 100 µM tamoxifen 100%; series mostly up to 91.7 µM;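 further: combined caspase 3 and 7 activity read by Caspase-Glo luminescence; cells exposed to compound for 16 h before the caspase read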
How it was run: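 Luminescent Caspase-Glo 3/7 readout (aminoluciferin substrate cleavage, 20 min RT) after 16 h compound exposure at 37 °C of normal human mesangial cells. Signal increase normalized between DMSO basal and 100 uM tamoxifen; Hill-equation AC50.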

[8] = Cellular Toxicity (caspase-3) SK-N-SH (AID 661); settings: SK-N-SH caspase-3 activation, qHTS, DMSO as zero, staurosporine as full; series mostly up to 91.7 µM
How it was run: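 Luminescent Caspase-Glo 3/7 read-out after 16 hr compound exposure of SK-N-SH neuroblastoma cells at 37 °C. Signal increase normalized to DMSO (basal) and 10 uM staurosporine (100%); AC50 from Hill equation fits of qHTS concentration-response data.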

[9] = Cellular Toxicity (caspase-3) H-4-II-E (AID 663); settings: H-4-II-E rat hepatoma; Potency: caspase-3 activation; series mostly up to 92.2 µM;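 further: cells exposed to compound for 16 hr before readout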
How it was run: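 Caspase 3/7 activation measured by luminescent aminoluciferin substrate cleavage after 16 hr compound treatment of H-4-II-E cells in complete medium. Increase normalized between DMSO (basal) and 100 uM tamoxifen (100%); Hill-equation AC50 from concentration-response.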

[10] = Cellular Toxicity (caspase-3) Hek293 (AID 664); settings: HEK293 caspase-3 activation, DMSO = 0%, 100 µM tamoxifen = 100%; at 92.2 µM (top of the series);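 further: cells exposed to compound for 16 h at 37 °C before readout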
How it was run: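 Luminescent Caspase-Glo 3/7 readout (aminoluciferin release) in HEK293 cells after 16 h compound treatment, 37 °C. Normalization: DMSO = basal, 100 uM tamoxifen = 100% stimulation. Concentration-response fitted with standard Hill equation for AC50.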

[11] = Cellular Toxicity (caspase-3) N2a (AID 665); settings: N2a cells, luminescence, normalized: DMSO 0%, 10 µM staurosporine 100%; series mostly up to 92.2 µM;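 further: compound exposure lasted 16 h at 37 °C before readout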
How it was run: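 Luminescent Caspase-Glo 3/7 readout in N2a mouse neuroblastoma cells after 16 h compound exposure at 37 °C. Signal scaled to DMSO (basal) and 10 uM staurosporine (100%). Concentration-response fitted with Hill equation for AC50.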

[12] = Cellular Toxicity (caspase-3) Renal Proximal Tubule (AID 667); settings: renal proximal tubule cells, primary cells freshly taken from rat; Potency: caspase-3 activation; series mostly up to 91.7 µM;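 further: cells exposed to compound for 16 hours at 37 °C before detection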
How it was run: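 Primary rat proximal tubule cells, 1000/well, 5 h plating at 37 °C, then compound 16 h at 37 °C. Caspase-Glo 3/7 reagent, 1 h RT, luminescence. Normalized to DMSO (basal) and 10 uM staurosporine (100%); Hill-fit AC50.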

[13] = MultiTox-Fluor Cytotoxicity Assay - LYMP1-001 - Dead Cells (AID 946); settings: LYMP1-001 lymphoblastoid cells, dead-cell protease fluorescence; series mostly up to 92.2 µM; further: potency means the concentration at half of the fitted maximal effect
How it was run: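 Cytotoxicity as increased dead-cell protease fluorescence (bis-AAF-R110, 485/520 nm), read 60 min after MultiTox-Fluor reagent. Human lymphoblastoid line exposed 16 h; Hill-fitted AC50, with DMSO as 0% and 15 uM tetraoctylammonium bromide as 100%.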

[14] = MultiTox-Fluor Cytotoxicity Assay - LYMP1-003 - Live Cells (AID 962); settings: LYMP1-003 lymphoblastoid cells, MultiTox-Fluor live-cell protease fluorescence; series mostly up to 92.2 µM; further: potency means the concentration at half of the fitted maximal effect
How it was run: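 Readout: live-cell fluorescence (Ex/Em=405/510) from GF-AFC cleavage after 60 min MultiTox-Fluor reagent at room temperature. Lymphoblastoid LYMP1-003 cells, 16 hr compound treatment, 37 C. Concentration-response fitted to standard Hill equation for AC50.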

[15] = Cell Viability - LYMP1-003 - Assay at 24 hr (AID 963); settings: LYMP1-003 lymphoblastoid cell viability; series mostly up to 92.2 µM
How it was run: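 CellTiter-Glo luminescence (intracellular ATP) read after 24 hr, 37 C compound exposure of 2500 LYMP1-003 human lymphoblastoid cells/well in complete medium; qHTS concentration series; AC50 via standard Hill equation.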

[16] = qHTS Assay for Identification of Small Molecule Inducers of Hypoxia Response (AID 2120; active means well fitted curve in the direction sought with a large enough effect in the signal ratio, with a control signal flat, not every such curve was filed as active; the % refers to the signal ratio); settings: hypoxia response reporter cells, beta-lactamase ratio readout; series mostly up to 104 µM
How it was run: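 Read-out: CCF4 FRET emission ratio 460nm/530nm (excitation 405nm), converted to %Activity, with AC50 fitted across a compound titration. ME-180 cells carried an HRE-driven beta-lactamase reporter; compound exposure 17 h, 37 degrees C.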

[17] = target: Peroxisome proliferator-activated receptor alpha (Homo sapiens) (UniProt Q07869); experiment: qHTS assay for small molecule agonists of the peroxisome proliferator-activated receptor alpha (PPARalpha) signaling pathway (AID 651778); settings: PathHunter PPARalpha complementation, chemiluminescence, 6 h; max response: stronger effect = higher value
How it was run: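 Chemiluminescence from complemented enzyme reported PPARalpha activation in cells after 6 hr of compound treatment at 37 C. The detection reagent was incubated for 60 min at room temperature, and compounds were scored as agonists.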

[18] = qHTS assay for small molecule agonists of the antioxidant response element (ARE) signaling pathway measured by Nrf2-dependant transcriptional activity - cell viability counter screen (AID 720653; active means well fitted curve in the direction sought with a large enough effect in the repeat runs; an effect the other way counts as inactive or inconclusive); settings: ARE-bla HepG2 viability, CellTiter-Glo ATP luminescence, 16 h; max response: stronger effect = lower value
How it was run: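 Cytotoxicity counter screen: intracellular ATP quantified by CellTiter-Glo luminescence in the same ARE-bla HepG2 plates, after 16 h compound exposure and a 2 h beta-lactamase substrate step.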

[19] = qHTS assay for cell viability of HEK293 cells (AID 743288); settings: ATP luminescence (CellTiter-Glo), 18 h; max response: stronger effect = lower value; further: nearly all actives have a fitted effect of over 50% in size; further: potency means the concentration at half of the fitted maximal effect
How it was run: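 After 18 h compound exposure at 37 C, parental HEK293 cells (2,000/well) are lysed with CellTiter-Glo and luminescence is read following 30 min at room temperature.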

[20] = qHTS assay for cell viability of the p53RE-bla HCT-116 cell line (AID 743292); settings: p53RE-bla HCT-116 viability, ATP luminescence, 16 h; series mostly up to 95 µM; further: nearly all actives have a fitted effect of over 55% in size
How it was run: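 Viability of compound-treated p53RE-bla HCT-116 cells is taken from ATP-dependent luciferase luminescence. Treatment lasts 16 h at 37 C after a 5 h settling period; detection follows 30 min at room temperature.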

Chain of Peroxisome proliferator-activated receptor alpha (Homo sapiens) (Q07869 whole entry, looked up): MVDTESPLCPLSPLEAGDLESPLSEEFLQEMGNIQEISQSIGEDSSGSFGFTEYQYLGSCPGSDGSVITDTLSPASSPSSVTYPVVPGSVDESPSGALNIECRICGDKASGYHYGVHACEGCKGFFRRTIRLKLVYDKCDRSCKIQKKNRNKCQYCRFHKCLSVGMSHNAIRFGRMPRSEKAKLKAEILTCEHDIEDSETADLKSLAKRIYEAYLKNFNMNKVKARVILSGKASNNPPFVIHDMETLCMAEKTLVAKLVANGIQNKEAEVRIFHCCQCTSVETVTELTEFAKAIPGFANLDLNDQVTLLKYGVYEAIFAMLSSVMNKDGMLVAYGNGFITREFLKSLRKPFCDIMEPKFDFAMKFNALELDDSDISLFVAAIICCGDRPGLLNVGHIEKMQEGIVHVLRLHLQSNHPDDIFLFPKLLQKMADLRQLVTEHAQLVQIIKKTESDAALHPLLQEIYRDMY

Compound: C1CCCNCC1
- Potency [1]: > 92 µM
- Potency [2]: inactive
- Potency [3]: inactive
- Potency [4]: inactive
- Potency [5]: inactive
- outcome [6]: inactive
- outcome [7]: inactive
- outcome [8]: inactive
- Potency [9]: inactive
- caspase-3 activation [10]: 2.08%
- outcome [11]: inactive
- Potency [12]: inactive
- Potency [13]: inactive
- Potency [14]: inactive
- Potency [15]: inactive
- Potency [16]: inactive
- max response [17]: 0.101%
- max response [18]: -5.98%
- max response [19]: -3.87%
- Potency [20]: inactive

Compound: c1ccc(COCc2ccccc2)cc1
- Potency [1]: > 92 µM
- Potency [2]: inactive
- Potency [3]: inactive
- Potency [4]: inactive
- Potency [5]: inactive
- outcome [6]: inactive
- outcome [7]: inactive
- outcome [8]: inactive
- Potency [9]: inactive
- caspase-3 activation [10]: 2.76%
- outcome [11]: inactive
- Potency [12]: inactive
- Potency [13]: inactive
- Potency [14]: inactive
- Potency [15]: inactive
- Potency [16]: inactive
- max response [17]: -3.88%
- max response [18]: 3.34%
- max response [19]: 0.589%
- Potency [20]: inactive

Compound: C=C1CC[C@H](O)C/C1=C/C=C1\CCC[C@]2(C)[C@@H]([C@H](C)CCCC(C)C)CC[C@@H]12
- Potency [2]: inactive
- Potency [3]: inactive
- Potency [4]: 31.6 µM (active)
- Potency [5]: inactive
- outcome [6]: inactive
- caspase-3 activation [10]: 173% (active)
- outcome [11]: inactive
- Potency [13]: 39.8 µM (active)
- Potency [14]: 50.1 µM (active)
- Potency [16]: inactive
- max response [17]: -0.403%
- max response [18]: -9.05%
- Potency [19]: 44.7 µM (active)

Compound: CC(=O)OC1CC(C)OC(C)O1 (stereo not drawn)
- Potency [1]: > 92 µM
- Potency [2]: inactive
- Potency [3]: inactive
- Potency [4]: inactive
- Potency [5]: inactive
- outcome [6]: inactive
- outcome [7]: inactive
- outcome [8]: inactive
- Potency [9]: inactive
- caspase-3 activation [10]: 2.93%
- outcome [11]: inactive
- Potency [12]: inactive
- Potency [13]: inactive
- Potency [14]: inactive
- Potency [15]: inactive
- Potency [16]: inactive
- max response [17]: -4.25% and 0.0018%
- max response [18]: 6.75% and -0.741%
- max response [19]: -1.36% and -5.57%
- Potency [20]: inactive

Compound: c1ccc2c(c1)ccc1ccccc12
- Potency [1]: > 92 µM
- Potency [2]: inactive
- Potency [3]: inactive
- Potency [4]: inactive
- Potency [5]: inactive
- outcome [6]: inactive
- outcome [7]: inactive
- outcome [8]: inactive
- Potency [9]: inactive
- caspase-3 activation [10]: -0.803%
- outcome [11]: inactive
- Potency [12]: inactive
- Potency [13]: inactive
- Potency [14]: inactive
- Potency [15]: inactive
- Potency [16]: inactive
- max response [17]: -2.79% and 0.0819%
- max response [18]: -0.337% and -2.44%
- max response [19]: 2.85% and -2.95%
- Potency [20]: inactive

Compound: CCCCCCN
- Potency [1]: > 92 µM
- Potency [2]: inactive
- Potency [3]: inactive
- Potency [4]: inactive
- Potency [5]: inactive
- outcome [6]: inactive
- outcome [7]: inactive
- outcome [8]: inactive
- Potency [9]: inactive
- caspase-3 activation [10]: 1.72%
- outcome [11]: inactive
- Potency [12]: inactive
- Potency [13]: inactive
- Potency [14]: inactive
- Potency [15]: inactive
- Potency [16]: inactive
- max response [17]: 1.86%
- max response [18]: -8.85%
- max response [19]: -3.69%
- Potency [20]: inactive
